Sm TGR block – S. mansoni TGR enzyme inhibition; Q962Y6; Potency, µM (top dose mostly 114 µM), inactives show at the highest dose activity change, negative = inhibition, hits mostly inhibitors; purified TGR, DTNB reduction, TNB absorbance 405 nm; 360,000 tested, 3% active; AID 485364; note: nearly all actives have a fitted effect of over 60% in size
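First, TGR (20 nM dispensed) and NADPH were mixed with compound. Second, a 15 min room-temperature incubation followed. Third, further NADPH and then DTNB were added to start the reaction. Finally, TNB absorbance was monitored kinetically.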
AmpC no deterg – blocks E. coli AmpC beta-lactamase in detergent-free assay; AmpC nitrocefin hydrolysis, absorbance 480 nm, 0.0001% Triton; AID 485341; Potency, µM (doses to about 57.1 µM), for the others: top-dose activity change, negative = inhibition, usual class: inhibitors; 330,000 tested, 0.52% active;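 note: plate controls were no compound for no effect and no enzyme for full effect; nearly all actives have a fitted effect of over 20% in size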
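20 mM phosphate pH 7.0 + 0.01% (detergent screen) or 0.0001% Triton X-100; 5.3 nM AmpC reagent; cpd preinc 15 min RT; nitrocefin (800 uM stock) to start; A480 q20 s × 4 min; Activity was normalised to no-enzyme and no-compound control wells.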
Giardia FBPA inh – inhibitors of Giardia lamblia fructose-1,6-bisphosphate aldolase; A8B2U2; purified Giardia FBPA; Potency, µM (titrated, usually from 59.6 µM), without a hit: at the top dose activity, negative = inhibition, actives largely listed as inhibitors; 290,000 tested, 0.71% active; AID 2451; note: nearly all actives have a fitted effect of over 55% in size
Target sequence (A8B2U2 whole entry, looked up): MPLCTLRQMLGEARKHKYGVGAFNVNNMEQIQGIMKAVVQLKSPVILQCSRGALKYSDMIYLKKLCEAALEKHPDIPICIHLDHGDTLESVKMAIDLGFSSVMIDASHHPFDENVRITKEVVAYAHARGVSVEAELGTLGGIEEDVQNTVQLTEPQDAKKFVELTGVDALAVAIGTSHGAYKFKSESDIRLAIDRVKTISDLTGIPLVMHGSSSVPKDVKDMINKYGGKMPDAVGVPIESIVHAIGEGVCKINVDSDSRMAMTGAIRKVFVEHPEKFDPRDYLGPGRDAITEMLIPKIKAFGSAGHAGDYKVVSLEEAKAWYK
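Giardia FBPA (40 nM reagent) was preincubated 10 min at RT with compound (up to 57.5 uM final), then substrate plus GAPDH/TPI/NAD/arsenate coupling system with diaphorase/resazurin was added; resorufin fluorescence (525/598 nm) was read after 20 min.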
AmpC inh detg – AmpC beta-lactamase inhibition with detergent present; P00811; AmpC hydrolysis of nitrocefin, absorbance 480 nm, 0.01% Triton; Potency, µM (highest dose often 114 µM), for inactives: top-dose activity change, negative = inhibition, actives largely listed as inhibitors; 370,000 tested, 0.041% active; AID 485294;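 note: 0% = no-compound wells and -100% = no-enzyme wells; nearly all actives have a fitted effect of over 25% in size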
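20 mM phosphate pH 7.0 + 0.01% (detergent screen) or 0.0001% Triton X-100; 5.3 nM AmpC reagent; cpd preinc 15 min RT; nitrocefin (800 uM stock) to start; A480 q20 s × 4 min; Activity was normalised to no-enzyme and no-compound control wells.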
* = called active by the depositor; u = inconclusive; x = no result shown; [ ] = another dose, or the depositor's remark. In the library only some 3.6% were active in any assay of this set; here they are far more common. Calls come from the whole dose curve; as a rule, active = well fitted curve in the direction sought with a large enough effect; inconclusive = small, poorly fitted or top-dose-only effect, or another doubt; inactive = no such curve, though single readings can be large; an effect the other way counts as inactive or inconclusive. Unless noted, % is set by controls: 0 for no effect and ±100 for the full control effect; potency is the fitted concentration of half-maximal effect.

SMILES	Sm TGR block	AmpC no deterg	Giardia FBPA inh	AmpC inh detg
C=CCc1ccc(OCC(O)CN2CCC(Cc3ccccc3)CC2)c(OC)c1 (configuration not stated)	50µM*	51%	-7%	-8%
Oc1ccc(N=C/C=C/c2cccc(Br)c2)cc1-c1nc2ccccc2s1	40µM*	-44%	u	u
N#CCC(=O)N/N=C/c1cc(Br)ccc1OCc1cccc2ccccc12	16%	-37%	5%	8%
O=C(O)CCc1ccc(-c2ccc(F)cc2)n1CCC(=O)O	14µM*	-27%	3%	3%
O=C1C2CC=C(Cl)CC2C(=O)N1CC1Cc2ccccc2CO1 (configuration not stated)	45µM*	-31%	u	-8%
O=C(NC(=S)Nc1ccc(N2CCCCC2)cc1)c1cccs1	40µM*	-57%	-5%	1%
Cn1c(=O)c2c(nc(N3CCCC3)n2C)n(C)c1=O	1%	-5%	-6%	-12%
Cc1cc(C)cc(NC(=O)CN2CCC(NC(=O)c3ccccc3F)CC2)c1	-12%	7%	-1%	-4%
O=C(CSc1nc2ccc(Cl)cc2[nH]1)N1CCN(C(=O)c2ccco2)CC1	50µM*	-6%	-5%	-3%
CCN(CCCNC(=O)CN1C(=O)COc2ccc(S(=O)(=O)N3CCC(C)CC3)cc21)Cc1ccccc1	-17%	86%	0%	-7%
COC(=O)C1=COC(C)C2CN3CCc4c([nH]c5cc(OC)c(OC)cc45)C3CC12 (configuration not stated)	20µM*	94%	u	-15%
Cc1cc(NC(=O)CSc2nc3cc(Cl)ccc3o2)no1	6%	1%	x	-2%
Cn1nnnc1SCC(=O)c1cccs1	40µM*	-21%	0%	1%
C=CCN1C(=O)NC(=O)/C(=C/c2cnc(SC)nc2)C1=O	u	-10%	-7%	u
Cn1c(=O)c2nc3ccc(NC(=O)C(F)(F)F)cc3nc2n(C)c1=O	5%	x	x	16%
COC(=O)c1cnn(-c2nc(OC)cc(OC)n2)c1C	2%	-1%	2%	-6%
COc1ccc(-c2nnc(NC(=O)c3ccc4c(c3)OCCO4)o2)cc1	5%	-28%	u	0%
Cc1cc(Br)ccc1NC(=O)CCS(=O)(=O)c1cccc2nonc12	-2%	-10%	-10%	-4%
CCOc1cc(/C=C2\COc3ccccc3C2=O)cc(Br)c1OCC(=O)N(C)C	11µM*	193%	-9%	-2%
COc1cc(-c2coc3cc(OC)c(OC)c(OC)c3c2=O)cc(OC)c1OC	x	x	-1%	x
Cc1ccc(S(=O)(=O)N2CCC[C@H]2C(=O)OCc2cc(=O)oc3cc(C)ccc23)cc1	x	5%	x	x
O=C1C2C3C=CC(CNS(=O)(=O)c4ccccc4[N+](=O)[O-])(O3)C2C(=O)N1c1ccccc1 (configuration not stated)	3.2µM*	-36%	-5%	-5%
CCOCC(=O)Nc1nc2ccccc2s1	35µM*	-22%	4%	-5%
O=S(=O)(Nc1ccccc1OC(F)F)c1ccc(S(=O)(=O)N2CCCC2)cc1	6%	-14%	x	4%
CCC1=NN2C(=N)/C(=C\c3ccc(SCc4ccco4)o3)C(=O)N=C2S1	50µM*	-32%	-11%	u
SMILES	Sm TGR block	AmpC no deterg	Giardia FBPA inh	AmpC inh detg
COC(=O)c1ccc(CNC(=O)CSc2nc3ccccc3[nH]2)cc1	0%	-27%	-3%	-10%
O=C(COC(=O)CCSc1ccccc1Cl)NCc1ccco1	40µM*	-5%[2.29 µM]	3%	-4%
COc1ccc(CNC(=S)Nc2ccccc2-c2ccccc2)cc1	3%	-37%	-8%	-9%
COc1ccc2c(Sc3ccccc3)c(C(=O)NCCN(C)C)[nH]c2c1	40µM*	x	x	30%
O=C(NCc1ccco1)c1cc(-c2cccs2)nc2ccccc12	-3%	-58%	2%	-8%
Cc1ccc(/C=C/C(=O)N2CC(C)CC(C)C2)o1 (configuration not stated)	2.8µM*	-2%	-7%	-10%
Cc1ccc(C(=O)C(C)OC(=O)Cn2c(C)csc2=O)cc1 (configuration not stated)	-2%	-13%	x	5%
CCOc1ccc(C2C=C(c3ccc(F)cc3)Nc3ncnn32)cc1 (configuration not stated)	28µM*	-12%	-20%	-7%
COC(=O)C(N)Cc1ccc(O)cc1 (configuration not stated)	10%	5%	-7%	3%
